SRC1 inh: SRC1 coactivator transcriptional activity inhibitors, primary screen, cell-based, luminescence | Nuclear receptor coactivator 1 (Homo sapiens), Q15788 | hit rate 0.12% among 360,000 | HEK293 GAL4-SRC1 luciferase reporter | AID 588354, 2011 | inhibition, % at 3.6 µM;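 active = inhibition above the campaign mean plus 3 SD, with each screening campaign given its own cutoff, cut at about 60% in these data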;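 also: 0% = DMSO treated cells and 100% = gossypol at 36 µM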
NCOA2 inhibitor: inhibition of GAL4-SRC2 driven luciferase reporter, primary screen, SRC2 inhibitor project, cell-based, luminescence; HEK293 GAL4-SRC2 luciferase reporter; AID 651957, 2012; Nuclear receptor coactivator 2 (Homo sapiens), Q15596; inhibition, % at 9 µM; hit rate 0.17% among 370,000;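 active = inhibition above the mean inhibition of all tested compounds plus 3 SD, set per campaign, cut at about 52% in these data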;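 also: 0% = DMSO treated cells and 100% = cells given Gossypol at 36 µM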
NR5A2 inv ag: LRH-1 (NR5A2) inverse agonists, primary screen, cell-based, luminescence, HEK293T, StAR-luciferase reporter. Nuclear receptor subfamily 5 group A member 2 (Homo sapiens), O00482. LRH-1 transfected, 24 h. inhibition, % at 3.6 µM. hit rate 0.13% among 360,000. AID 602396, 2012;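 active = inhibition above the mean inhibition of all tested compounds plus 3 SD, cut at about 73% in these data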;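 also: 0% = DMSO wells and 100% = reporter-only cells lacking LRH-1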
SRC3 inh: SRC3 coactivator transcriptional activity inhibitors, primary screen, cell-based, luminescence; hit rate 0.17% among 360,000; Nuclear receptor coactivator 3 (Homo sapiens), Q9Y6Q9; HEK293 GAL4-SRC3 luciferase reporter; inhibition, % at 3.6 µM;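 active = inhibition above a per-campaign cutoff, the mean of all compounds plus 3 SD, cut at about 60% in these data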;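 also: 0% = DMSO-treated cells and 100% = gossypol-treated cells at 36 µM; higher means less SRC3-driven luciferase light from the GAL4 reporter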
Gli-Sufu block: Gli-Sufu pathway antagonists, primary screen, luciferase luminescence, Sufu-KO-LIGHT cells, uHTS. hit rate 0.74% among 340,000. inhibition, % at 5 µM. Sufu-KO-LIGHT fibroblasts, Gli luciferase reporter luminescence;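 active = inhibition above about 55%, limit read from the data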;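 also: 0% = DMSO-treated cells and 100% = wells with medium but no cells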
NR2F2 inh: NR2F2 transcriptional activity inhibitors, primary screen, cell-based, luciferase reporter, HEK293T, luminescence; HEK293T NGFI-A luciferase reporter; hit rate 0.7% among 370,000; AID 686940, 2013; inhibition, % at 8.6 µM;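 active = inhibition above a per-plate cutoff, mean inhibition of test wells between control levels plus 3 SD, cut at about 38% in these data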;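 also: cells cotransfected with COUP-TFII expression vector driving the NGFI-A reporter; 0% = median of COUP-TF2 test wells and 100% = reporter-only cells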
Gal4-VP16 ctr: Gal4-VP16 luciferase reporter inhibitors, counter-screen for COUP-TFII antagonist project, cell-based, luminescence, HEK293. AID 687007, 2013. shares compounds with NR2F2 inh. inhibition, % at 8.5 µM. hit rate 25% among 2,500; in the data active = inhibition above about 13%
NR2F2 inh conf: NR2F2 transcriptional activity inhibitors, confirmation, cell-based, luciferase reporter, HEK293, triplicate; HEK293 NGFI-A luciferase reporter, luminescence; AID 687008, 2013; hit rate 45% among 2,500; shares compounds with NR2F2 inh; inhibition, % at 8.5 µM;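 active = mean inhibition over three repeats above a set limit taken from the earlier primary screen, cut at about 38% in these data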;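 also: 100% = cells given the luciferase reporter alone without the COUP-TF2 vector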
Numbers without * were called inactive; x = not tested or not shown. Most compounds without a hit are left out; they make up all but 1.3% or so of the library.

SMILES	SRC1 inh	NCOA2 inhibitor	NR5A2 inv ag	SRC3 inh	Gli-Sufu block	NR2F2 inh	Gal4-VP16 ctr	NR2F2 inh conf
CCc1ccc(S(=O)(=O)Nc2cc3c(cc2C)n(C)c(=O)n3C)cc1	-4	10	37	16	65*	41*	11	26
CC(=O)C1(C(=O)NCc2ccccc2)CC(c2ccccn2)=NO1 (stereo not drawn)	x	2	x	x	x	-13	x	x
COc1ccccc1CNc1nc(NCc2ccccc2SC)c2sccc2n1	10	9	15	14	x	34	x	x
Nc1nonc1C(=O)NCCNCc1cc(Br)ccc1OCc1ccc(F)cc1	8	38	25	21	48	50*	3	8
CC(NCc1ccco1)C(=O)N1CCN(c2cccc(C(F)(F)F)c2)CC1 (stereo not drawn)	x	-20	x	x	x	7	x	x
Cc1cccc(OCCCC(=O)Nc2ccc(Cl)c(S(=O)(=O)N3CCOCC3)c2)c1	-12	-21	18	28	-3	39*	11	39*
Nc1[nH]c(C(=O)c2ccccc2)c(-c2ccc(Br)cc2)c1C(=O)N1CCN(CCO)CC1	x	x	x	x	x	-7	x	x
CCOC(=O)[C@]12CCCC3=C1N(CCC3)C(=O)[C@@H](CC(=O)NCCC(C)C)C2	x	-21	x	x	x	-5	x	x
O=C(Nc1cccc2ncccc12)c1ccc(OCc2ccccc2)cc1	-5	3	-1	11	28	43*	-9	16
COc1ccc(-n2cc(-c3ccc(C)cc3)[n+]3c2SCC3)cc1	47	19	65	47	x	66*	10	64*
O=S1(=O)CC(N2CCN(Cc3ccccc3F)CC2)CN1Cc1cn(Cc2ccc(C(F)(F)F)cc2)nn1 (stereo not drawn)	x	16	16	x	x	60*	-6	14
COc1ccc(-n2cccc2/C=C2/NC(=O)N(c3cccc(Cl)c3)C2=O)cc1	-54	-44	-50	-8	-7	-4	x	x
N#C/C(=N/Nc1ccc(OC(F)(F)F)cc1)C(N)=S	-2	21	-15	32	61*	38*	-121	-54
COC(=O)c1ccc(Cn2ccc3ccc(-c4ccc5ccn(C(=O)c6ccc(C)cc6)c5c4)cc32)cc1	x	-30	x	x	x	-9	x	x
CC[C@H]1CN2CCc3cc(OC)c(OC)cc3C2C[C@@H]1C[C@H]1NCCc2cc(OC)c(OC)cc21 (stereo partly drawn)	96*	70*	104*	95*	65*	92*	10	84*
CCCCCCC(=O)N(O)C1CC(=O)N(c2ccc(Cl)cc2)C1=O (stereo not drawn)	12	31	7	10	-30	52*	-7	39*
NCCN1C(=O)S/C(=C\c2ccc3c(c2)OCO3)C1=O	13	69*	23	31	19	76*	27*	34
COC(=O)C12CCCN1C1C(=O)N(Cc3ccc(C(N)=O)cc3)CC1C2 (stereo not drawn)	x	-12	x	x	x	17	x	x
O=C(Nc1cccc(S(=O)(=O)NC2=NCCCCC2)c1)c1ccc(Cl)cc1	-5	16	24	7	25	43*	-7	10
CC1CC(C)C[N+](=C2C=C(N3CCCC3)CC(C)(C)C2)C1 (stereo not drawn)	34	-1	65	54	86*	62*	15*	59*
O=C1C=C(c2c(O)ccc3ccccc23)c2ccccc2C1=O	-10	-35	9	8	2	58*	21*	43*
CN(C)S(=O)(=O)c1ccc(NC(=O)Cc2ccc(S(=O)(=O)N3CCOCC3)s2)cc1	-18	-1	2	11	22	3	x	x
COC(=O)[C@]12C[C@H](CC(=O)N3CCCC3)C(=O)N(Cc3ccc(Cl)cc3Cl)C1=C[C@H](C1CCCC1)O[C@@H]2C	x	-16	x	x	x	17	x	x
N#Cc1cccc(CNCC(=O)N2CCC3(CC2)OCCO3)c1	x	-24	x	x	x	-26	x	x
CCOC(=O)N1CCN(c2ncnc3c2[nH]c2ccc(OC)cc23)CC1	9	-12	34	-4	45	-7	x	x
SMILES	SRC1 inh	NCOA2 inhibitor	NR5A2 inv ag	SRC3 inh	Gli-Sufu block	NR2F2 inh	Gal4-VP16 ctr	NR2F2 inh conf
O=C(Nc1ccc(Oc2ccccc2)cc1)c1csc([C@@H]2O[C@H](CO)[C@@H](O)[C@H]2O)n1	33	28	37	-15	x	66*	7	51*
O=C(Nc1cccc(S(=O)(=O)N2CCCCCC2)c1)c1ccc(Cl)nc1	12	21	6	11	7	41*	-2	5
COc1ccccc1CCc1nnc(CCC(=O)N(C)Cc2cccc3cnccc23)o1	-47	-37	-73	-43	-11	-56	x	x
CN[C@H]1C[C@H]2c3[nH]c4c(-c5ccc6c(c5)OCO6)cccc4c3CCN2C[C@H]1[C@H](C)O	x	7	x	x	x	-24	x	x
CNC(=O)c1ccc(NC(=O)C2CCN(c3ncnc4sc(C)c(C)c34)CC2)cc1	41	20	19	36	-1	44*	-1	13
NS(=O)(=O)c1ccc(CCNc2nn3c(-c4cccc(OC(F)(F)F)c4)cnc3s2)cc1	24	-14	5	7	x	71*	14*	57*
Nc1ccc(Oc2ccccc2-c2ccccc2)cc1	44	83*	48	58	20	78*	77*	73*
Fc1ccc(CN2CCN(c3ncc(Cc4ccccc4)cn3)CC2)c(Cl)c1	x	24	x	x	x	51*	6	47*
CC(SC(C)C(=O)NN=Cc1cccc(Cl)c1)C(=O)NN=Cc1cccc(Cl)c1 (stereo not drawn)	10	3	-7	-10	7	-1	x	x
CN(Cc1ccccc1)C(=O)c1ccc(NC(=O)Cc2ccc(NC(=O)C3CCN(C(=O)CCc4ccccc4)CC3)cc2)cc1	8	5	14	14	16	7	x	x
C/C(CC(C)(C)C1CCCCC1)=N\NC(N)=S	41	40	70	62*	36	59*	17*	64*
COC(=O)[C@]12CCCCC=C1N(Cc1ccc(OC)cc1)C(=O)[C@@H]2CC(=O)N1CCN(C(=O)C2CC2)CC1	x	0	x	x	x	-2	x	x
CCOC(=O)[C@]12CCCC=C1N(CCc1ccc(Cl)cc1)C(=O)[C@@H]2CC(=O)NCCC(C)C	x	16	x	x	x	6	x	x
